Test results published in PubChem BioAssay (NCATS).
Results filed as inconclusive are left out. A call without a number means that no potency is given here. Active and inactive are the calls of the source. Calls come from the whole dose curve; as a rule, active = well fitted inhibition curve with a large enough effect in the repeat runs; inconclusive = weak or mixed curves; inactive = no such curve, though single readings can be large or run the other way.

molecular target: Cytochrome P450 2C9 (Homo sapiens) (UniProt P11712); test: Cytochrome P450 family 2 subfamily C member 9 (CYP2C9) small molecule antagonists: luciferase biochemical (cell-free) qHTS assay (AID 1645842); conditions: P450-Glo CYP2C9 enzyme assay, luciferin luminescence; series mostly up to 57.4 µM; note: nearly all actives have a fitted effect of over 55% in size
Sequence (P11712 whole entry, looked up): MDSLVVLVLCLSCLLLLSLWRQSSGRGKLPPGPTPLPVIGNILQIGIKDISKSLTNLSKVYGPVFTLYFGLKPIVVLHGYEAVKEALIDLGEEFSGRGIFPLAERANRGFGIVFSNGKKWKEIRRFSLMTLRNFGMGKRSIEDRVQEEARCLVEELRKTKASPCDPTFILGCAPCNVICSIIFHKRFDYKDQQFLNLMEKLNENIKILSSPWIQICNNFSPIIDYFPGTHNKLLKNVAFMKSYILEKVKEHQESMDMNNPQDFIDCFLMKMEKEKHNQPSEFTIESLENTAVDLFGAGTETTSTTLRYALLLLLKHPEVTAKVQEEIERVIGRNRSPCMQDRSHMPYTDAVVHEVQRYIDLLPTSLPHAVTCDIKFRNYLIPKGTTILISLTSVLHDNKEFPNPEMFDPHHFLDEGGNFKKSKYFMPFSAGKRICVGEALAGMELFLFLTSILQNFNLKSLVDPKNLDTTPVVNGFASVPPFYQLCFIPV
Protocol: National Center for Advancing Translational Sciences [NCATS] Assay Overview: Cytochrome P450 (CYP) enzymes are membrane-bound hemeproteins that play a key role in metabolism of drugs and xenobiotics. Assaying the effect of chemicals on CYP isozymes is useful to minimize the adverse drug reactions and toxicities in drug development process. Chemical compounds were tested for their effect on CYP enzyme activities by using P450-Glo (TM) screening systems (Promega Corporation, Madison, WI). These systems provide a luminescent method containing proluciferin substrates and are converted to luciferin products by CYP isozymes. The luciferin products formed are detected with a luciferin detection reagent, and the amount of light produced is proportional to CYP activity. P450-Glo (TM) CYP2C9 screening system (Catalog. No. V9790) was used to detect the compounds that interfere in CYP2C9 activity.
Assay Protocol Summary: Two ul of enzyme-substrate mix supplemented with 0.4% Bovine Serum Albumin was dispensed into medium binding white/solid 1536-well plates (Greiner Bio-One North America Inc., Monroe, NC) using a Flying Reagent Dispenser (FRD, Aurora Discovery, San Diego, CA). […] The assay plates were incubated at room temperature for 10 min. Then 2 ul of NADPH regeneration solution was added to each well of the assay plates using an FRD and incubated at 37C for 1 h. The reaction was stopped by adding 4 ul of detection reagent using an FRD and after 20 min incubation at room temperature, the luminescence signal was measured using a ViewLux plate reader (Perkin Elmer, Shelton, CT). Data were expressed as relative luminescence units.
Potency is the fitted concentration of half-maximal effect.

SMILES | Potency
C[C@H]1NCc2cc(-c3ccc4c(=O)c(C(=O)O)cn(C5CC5)c4c3OC(F)F)ccc21 | inactive
Cc1nc(C2CCCCC2)c(-c2ccc(S(N)(=O)=O)c(F)c2)o1 | 2.19 µM (active)
OCCCc1ccccc1 | inactive
Oc1ccc(CCNCCCCCCNCCc2ccccc2)cc1O | inactive
CN(C)C(=O)CNC(=O)Cc1ccccc1 | inactive
CN1CCCN(C(c2ccccc2)c2ccc(Cl)cc2)CC1 (stereo not given) | inactive
CCOC(=O)c1ccc(O)c(O)c1 | inactive
CN1CCN(N)CC1 | inactive
CC(C)CCCC(C)NCCC(C)C (stereo not given) | inactive
CC(=O)Nc1ccn(C2COC(COC(=O)c3ccccc3)O2)c(=O)n1 (stereo not given) | inactive
Nc1ccc(C(=O)N2CC3CC(CN(Cc4ccccc4)C3)C2)cc1 | inactive
OCc1cccnc1 | inactive
O=C(O)CCCC[C@@H]1SC[C@@H]2NC(=O)N[C@@H]21 | inactive
COC(=O)/C=C\C(=O)OC | inactive
CCCCC/C=C\C/C=C\CCCCCCCC(=O)NC(C)c1ccccc1 (stereo not given) | 1.55 µM (active)
C[C@H](CN1CCCC1)C(=O)c1ccc(C(F)(F)F)cc1 | inactive
CSCC[C@H](NC(=O)[C@H](Cc1c[nH]c2ccccc12)NC(=O)CCNC(=O)OC(C)(C)C)C(=O)N[C@@H](CC(=O)O)C(=O)N[C@@H](Cc1ccccc1)C(N)=O | inactive
CCCOc1ccc2c(c1)CC[C@@H]1[C@@H]2CC[C@]2(C)C(OC)CC[C@@H]12 (stereo not given in full) | 19.5 µM (active)
Nc1ncnc2nc[nH]c12 | inactive
O=C(c1cc(O)c(O)c(O)c1)c1ccc(O)c(O)c1O | inactive

SMILES | Potency
CNC(=O)c1c(I)c(NC(C)=O)c(I)c(C(=O)O)c1I | inactive
COc1ccc(OC(=O)N(CC(=O)O)Cc2ccc(OCCc3nc(-c4ccccc4)oc3C)cc2)cc1 | 17.4 µM (active)
CCCCCOc1ccc(C2SC(=O)NC2=O)cc1OCC (stereo not given) | 7.76 µM (active)
CCCC(=O)O[C@]1(C(=O)COC(=O)CC)CC[C@H]2[C@@H]3CCC4=CC(=O)CC[C@]4(C)[C@H]3[C@@H](O)C[C@@]21C | inactive
Cc1nc2n(c(=O)c1CCN1CCC(C(=O)c3ccc(F)cc3)CC1)CCS2 | inactive
CCCC(=O)O[C@]1(C(=O)CC)CC[C@H]2[C@@H]3CCC4=CC(=O)CC[C@]4(C)[C@H]3[C@@H](O)C[C@@]21C | 17.4 µM (active)
CC(=O)Nc1ccc(S(=O)(=O)Nc2cc(C)on2)cc1 | inactive
C/C(=N\O)[C@@H](C)NCC(C)(C)CN[C@H](C)/C(C)=N/O | inactive
O=C(O)c1cn(C2CC2)c2cc(Cl)c(F)cc2c1=O | inactive
CC(=O)OC[C@H]1O[C@@H](OC(C)=O)[C@H](OC(C)=O)[C@@H]1OC(C)=O | inactive
CN1C(=O)c2ccccc2C1=O | inactive
CCOC(=O)N1CCC(Nc2ccc(Cl)cc2N)CC1 | 8.71 µM (active)
CC(=O)OCC(=O)[C@@]1(O)[C@H](OC(C)=O)C[C@H]2[C@@H]3CCC4=CC(=O)C=C[C@]4(C)[C@@]3(F)[C@@H](O)C[C@@]21C | inactive
Brc1ccccc1-c1ccccc1 | inactive
O=C(O)Cc1ccc(OCCNC[C@H](O)c2ccccc2)cc1 | inactive
O=C1Cc2cc(Cl)ccc2N1 | 11 µM (active)
CC1(C)OC(=O)Nc2ccc(Br)cc21 | inactive
Nc1c(NC/C=C\COc2cc(CN3CCCCC3)ccn2)c(=O)c1=O | inactive
CN1CCC(N(Cc2cccs2)c2ccccc2)CC1 | inactive
COCCc1ccccn1 | inactive
